We go through 32 compounds from PubChem BioAssay (NCATS).

SMILES strings stand for the structures. Results filed as inconclusive are left out. Entries that show only a call come without a potency. Values without a mark were called inactive. The source made the active and inactive calls. Calls come from the whole dose curve; as a rule, active = well fitted inhibition curve with a large enough effect; inconclusive = small, poorly fitted or top-dose-only effect; inactive = no such curve, though single readings can be large or run the other way.

The subject of assay [1] is Zika virus NS2B-NS3 protease (unlinked complex). The experiment in a line: Primary screen GU Rhodamine qHTS for Zika virus inhibitors: Unlinked NS2B-NS3 protease assay (AID 1347159). Note: nearly all actives have a fitted effect of over 60% in size. Note: potency is the fitted concentration of half-maximal effect. In outline: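 Enzyme 25 nM in Tris-HCl pH 8.0 + 0.01% Tween 20; compounds up to 114 microM, 15 min RT dark; + Rhod110 substrate 1.5 microM; read t0 and 15 min; delta fluorescence → % inhibition → 4-parameter Hill fit.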
Background: In qHTS, concentration-response curves come from the screen itself.

The subject of assay [2] is Zika virus NS2B-NS3 protease (linked construct). The experiment in a line: Primary screen NINDS Rhodamine qHTS for Zika virus inhibitors (AID 1347160). Note: nearly all actives have a fitted effect of over 55% in size. In short, it runs like this: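 Enzyme (25 nM, linked NS2B-NS3) was preincubated 15 min with compound in 10 mM Tris-HCl pH 8.0, 0.01% Tween 20. Rhodamine110 substrate (1.5 microM) was then added and fluorescence read at start and after 15 min.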

Take `Cc1cc(N2CCOCC2)ccc1Nc1nc(NC2CCCCC2)c2[nH]cnc2n1`: the Potency result in assay [1] and in assay [2] was “inactive” each time.
Take `O=C(NC1(c2ccccc2)CC1)c1c(CN2CCC(N3CCCCC3)CC2)c(-c2cccc(C(F)(F)F)c2)nc2cc(Br)ccc12`: the Potency entry in assay [1] and in assay [2] was “inactive” throughout.
`COc1cc(C(=O)NCC2(N(C)C)CCCC2)cc(OC)c1OCc1ccccc1`: the Potency result in assay [1] and in assay [2] was “inactive” each time.
As for `Cc1c(C2=CCN(C(=O)N(C)C(C)C)CC2)nnn1-c1cccnc1F`, the Potency result in assay [1] and in assay [2] was “inactive” throughout.
Take `CCC(C)(OC(C)=O)C(=O)O[C@H]1[C@H](OC(C)=O)[C@]2(CO)[C@H](O)[C@H](O)[C@]3(C)C(=CCC4[C@@]5(C)CC[C@H](O[C@@H]6O[C@H](C(=O)O)[C@@H](O)[C@H](O[C@@H]7OC[C@H](O)[C@H](O[C@@H]8OC[C@H](O)[C@H](O)[C@H]8O)[C@H]7O)[C@H]6O[C@@H]6O[C@H](CO)[C@@H](O)[C@H](O)[C@H]6O)C(C)(C)C5CC[C@]43C)[C@@H]2CC1(C)C` (some centres undefined): the values for the activity change, negative = inhibition in assay [1] and in assay [2] were -1.56% [at 19.1 µM] and -4.88% [at 10.7 µM], respectively.
`COc1c(C)cnc(Cn2cc(C#CCC(C)(C)O)c3c(Cl)nc(N)nc32)c1C`: the Potency entry in assay [1] and in assay [2] was “inactive” in each case.
Consider `CCOC(=O)N1CCC(N2CCC[C@@H](NC(=O)c3ccccc3C)C2)CC1`, for which the Potency result in assay [1] and in assay [2] was “inactive” throughout.
Take `O=c1cc(N2CCN(c3cccc(C(F)(F)F)c3)CC2)[nH]c(=O)n1C1CCCCC1`: the Potency result in assay [1] and in assay [2] was “inactive” each time.
Take `C/C=C(\C)C(=O)OC1C(C)C2(O)C(C=C(CO)CC3(O)C(=O)C(C)=CC32)C2C(C)(C)C12OC(=O)C(C)C` (centres undefined): the Potency entry in assay [1] and in assay [2] was “inactive” throughout.
Regarding `CCN1CCN(Cc2ccc(NC(=O)c3ccc(C)c(Oc4ccnc5[nH]ccc45)c3)cc2C(F)(F)F)CC1`, the Potency entry in assay [1] and in assay [2] was “inactive” each time.
For `CC1(C)CC[C@]2(C(=O)O)CC[C@]3(C)C(=CCC4[C@@]5(C)C[C@@H](O)[C@H](O)C(CO)(CO)C5CC[C@]43C)C2[C@@H]1O` (some centres undefined), the Potency result in assay [1] and in assay [2] was “inactive” each time.
For the compound `Cn1cc(-c2ccc(S(=O)(=O)n3ccc(/C=C/C(=O)Nc4ccccc4N)c3)cc2)cn1`, the Potency result in assay [1] and in assay [2] was “inactive” throughout.
`COc1cc2ncc(-c3ccccc3)nc2cc1OC`: the Potency entry in assay [1] and in assay [2] was “inactive” throughout.
As for `C=C(C)C1=C[C@@]2(C)C(=CC1=O)CC[C@@H](O)[C@@H]2C`, the Potency entry in assay [1] and in assay [2] was “inactive” in each case.
Regarding `O=C(NCCN1CCN(c2cccc3c2OCCO3)CC1)c1ccc(F)cc1`, the Potency result in assay [1] and in assay [2] was “inactive” in each case.
Regarding `CCCc1cc2c(N3CCN(C4=NCC(C)(C)S4)CC3)ncnc2s1`, the Potency result in assay [1] and in assay [2] was “inactive” throughout.
Take `COc1cc(N(C)CCN(C)C)c(N)cc1Nc1nccc(-c2cn(C)c3ccccc23)n1`: the Potency entry in assay [1] and in assay [2] was “inactive” each time.
As for `Nc1ncnc2c1c(-c1ccc(Cl)cc1)nn2-c1cccc(-c2cnnn2Cc2cccc(-c3ccccc3)c2)c1`, the Potency result in assay [1] and in assay [2] was “inactive” throughout.
Regarding `C=CC(=O)N1CCC(Oc2cc3c(Nc4ccc(Cl)c(Cl)c4F)ncnc3cc2OC)CC1`, the Potency entry in assay [1] and in assay [2] was “inactive” throughout.
With `CN1CCN(C(=O)CN[C@@H]2C[C@H]2c2ccc(OCc3ccccc3)cc2)CC1`, the Potency entry in assay [1] and in assay [2] was “inactive” in each case.
With `CCn1c(-c2nonc2N)nc2c(C#CCO)ncc(OCCCN)c21`, the Potency result in assay [1] and in assay [2] was “inactive” throughout.
Consider `CN(C)Cc1ccc(-c2cnn3c(-c4cccc(NC(=O)c5cccc(C(F)(F)F)c5)c4)ccnc23)cc1`, for which the Potency entry in assay [1] and in assay [2] was “inactive” each time.
Regarding `CCC(C)CC(=O)OC1C(=O)C(CO)=CC(O)C1C(C)C` (centres undefined), the Potency result in assay [1] and in assay [2] was “inactive” each time.
Turning to `CC(C)c1cc(-c2ccc(F)c3ccccc23)nc(N)n1`, the Potency result in assay [1] and in assay [2] was “inactive” each time.
With `CNC1CN(c2ccc3c(=O)c(C(=O)O)cn(-c4nccs4)c3n2)CC1OC` (centres undefined), the activity change, negative = inhibition in assay [1] was 18.7% [at 19.1 µM]; in assay [2] it was 19.1% [at 10.7 µM].
Regarding `COc1c2c(c(C)c3c1C(=O)OC3)O[C@@]1(C)C[C@@H](OC(C)=O)[C@]34O[C@](OC)(CC[C@]3(C)[C@H]1C2)OC4(C)C`, the Potency entry in assay [1] and in assay [2] was “inactive” each time.
Consider `COc1ccc(S(=O)(=O)Nc2c(C)cc(C)cc2C)cc1`, for which the Potency result in assay [1] and in assay [2] was “inactive” each time.
In the case of `CC(=O)O[C@H]1CC(C)(C)CC2[C@]13CO[C@@]21CCC2[C@@]4(C)CC[C@H](O[C@@H]5OC[C@H](O[C@@H]6O[C@H](CO)[C@@H](O)[C@H](O)[C@H]6O[C@@H]6OC[C@@H](O)[C@H](O)[C@H]6O)[C@H](O)[C@H]5O[C@@H]5O[C@H](CO)[C@@H](O)[C@H](O)[C@H]5O)[C@@](C)(CO)C4CC[C@@]2(C)[C@]1(C)C[C@H]3O` (some centres undefined), the Potency result in assay [1] and in assay [2] was “inactive” each time.
For `C/C=C(/C=C(C)/C=C/C=C/C=C(\C)C(=O)C12OC1C(O)(CCO)NC2=O)C(=O)OC` (centres undefined), the Potency result in assay [1] and in assay [2] was “inactive” throughout.
`C=CC(=O)Nc1ccc2ncnc(Nc3cccc(Br)c3)c2c1`: in assay [1], the Potency was 44.7 µM (active). Moreover, in assay [2], the Potency entry was “inactive”.
Taken in the same sequence, the figures for `CC(C)(O)c1ccn2c(-c3ccc(F)c(-c4ccc(F)cc4C#N)c3)cnc2c1F` were “inactive” and “inactive”.
Taken in the same sequence, the figures for `CN1CCc2cc3c(cc2C(=O)Cc2cc4c(cc2C1)OCO4)OCO3` were “inactive” and “inactive”.
